SMILES strings stand for the structures. “And” between values parts separate entries of the source, which are not always exact repeats. Equal entries are not always repeated. This is part of a sample that, as a whole, favours compounds with a hit. Of some 83,000 tested, about 20% had one in any assay.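 Single-dose data. Exposure time 48 hours. Values below 10 considered active.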 Where a structure was tested more than once in an assay, its records may differ in their call. The source made the active and inactive calls.

This assay relates to HL-60(TB) leukemia. Nature of the assay: NCI-60 one-dose screen, 48 h (100 = growth as untreated, 0 = no growth, -100 = all killed). The note with it: 10 µM unless noted.
As for `O=C(CCCCCCN1CC(=O)N2[C@H](c3cc(Br)cs3)c3[nH]c4ccccc4c3C[C@H]2C1=O)NO`, the growth was 4.98% (active).

As to `NC(Cc1ccccc1)C(=O)NC(Cc1ccccc1)C(=O)O` (stereo not given), the growth was 105% (inactive) and 102% (inactive).

Take `N#Cc1c(-c2ccc(Cl)cc2)cc(-c2cc3ccccc3o2)nc1SCC(=O)c1ccc(Cl)cc1`: the growth is 123% (inactive).

Turning to `CC(=O)c1ccc(NC(=O)Nc2ccc(S(=O)(=O)Nc3ccc(Cl)nn3)cc2)cc1`, the growth was 109% (inactive).

With `COc1cc(C2CC(c3cccc(Nc4ccncc4)c3)=NN2c2ccc(Cl)cc2)cc(OC)c1OC` (stereo not given), the growth is -45.2% (active).

For `CC1CCN(S(=O)(=O)c2ccc(S(=O)(=O)N3CCCC(c4nc5c(nnn5Cc5cccc(Cl)c5)c(=O)[nH]4)C3)cc2)CC1` (stereo not given), the growth was 16.1% (inactive).

As for `CCOc1ccc(Nc2nc(-c3c(C)nc4ncccn34)cs2)cc1`, the growth was -34.1% (active).

Take `O=c1oc2c(cnc3ccccc32)cc1-c1ccsc1`: the growth is 96.7% (inactive).

Regarding `COc1ccc(-c2conc2-n2nc(-c3ccccc3)nc2-c2ccccc2)cc1`, the growth was 99.3% (inactive).

On to `CCN(CC)CCNc1ccc(C)c2sc3ccccc3c(=O)c12` (tested in a mixture with another compound), for which the growth was 10.1% (inactive) and 15.3% (inactive).

`Cc1c(C(=O)NC(Cc2ccccc2)C(O)C(=O)NCc2ccc(F)cc2)[nH]c2ccccc2c1=O` (stereo not given): the growth is 82% (inactive).

For `O=c1ccn2nc3ccccc3c2[nH]1`, the growth was 93.1% (inactive).

Consider `CC(=O)CC(=O)OC/C=C(/C)CCC=C(C)C`, for which the growth is 124% (inactive).

Consider `O=C(NC1C(O)OC(CO)C(O)C1O)NS(=O)(=O)c1ccc(Cl)cc1` (stereo not given), for which the growth was 93.4% (inactive).

Consider `CC1CCC2(C(=O)O)CCC3(C)C(=CCC4C5(C)CCC(O)C(C)(C)C5CCC43C)C2C1C` (stereo not given), for which the growth is 5.83% (active) and 40.2% (inactive).

`CC(C)(C)CC1(C)NC(=O)NC1=O` (stereo not given): the growth is 114% (inactive).

As to `CC(=O)Nc1cccc2c1CCCC2`, the growth was 89.5% (inactive) and 105% (inactive).

In the case of `CCN(CC)C(=O)O/N=C(/C)c1ccccc1`, the growth was 95.5% (inactive).

On to `Nc1c2ccccc2nc2ccccc12`, for which the growth was 21% (inactive) and 9.95% (active) and 47.7% (inactive).

On to `CCCCNC(=O)Oc1ccc(/C(=C(\C)c2ccc(Cl)cc2)c2ccc(OCCN(CC)CC)cc2)cc1`, for which the growth is 69.8% (inactive).

Consider `CC1=C(/C=C/C(C)=C/C=C/C(C)=C/C=N/NC(=S)NC(=S)N/N=C/C=C(C)/C=C/C=C(C)/C=C/C2=C(C)CCCC2(C)C)C(C)(C)CCC1`, for which the growth is 11.7% (inactive) and -28.1% (active).

With `CCOC(=O)C1=C(C)N=C2Sc3cc(OC(F)(F)F)ccc3N2[C@H]1c1ccccn1`, the growth was 46.9% (inactive).

`Cc1ccc(-n2c(-c3cc4c([nH]c5ccccc54)c(-c4cccc(O)c4)n3)n[nH]c2=S)cc1`: the growth is 2.59% (active).

For `COc1ccc(-c2nn(-c3ccc(Cl)cc3)cc2-c2nc3ccccc3[nH]2)cc1`, the growth was 114% (inactive).

As to `COc1cc(-c2nc(-c3ccccc3)c(-c3ccccc3)[nH]2)cc(OC)c1O`, the growth is -8.92% (active).

For `COc1cc(-c2nn(C)nc2-c2cc3ccccc3s2)cc(OC)c1OC`, the growth was -3.84% (active).

For the compound `NC(=O)c1ccc[n+](Cc2ccccc2)c1`, the growth was 152% (inactive).

Consider `CCOc1ccc(Nc2nc3c(s2)C(=O)c2ccccc2C3=O)cc1`, for which the growth is 25.1% (inactive).

As for `O=C1c2ccccc2C(=O)c2c1ccc(C(Br)Br)c2Cl`, the growth was -9.24% (active).

As to `CC(=O)c1cccc(OC(=O)c2ccccc2)c1`, the growth was 79.9% (inactive).

In the case of `Cc1c(C(=O)NCCCc2ccccc2)sc2ncc(-c3ccc(Br)cc3)n12`, the growth is 90.1% (inactive).

Take `CCN(CC)C(=O)C1CCN(C(=O)c2ccccc2)CC1`: the growth was 89.3% (inactive).

As to `COc1ccc(-c2nnc(COc3ccc(NC(=O)Nc4ccc(Cl)c(C(F)(F)F)c4)cc3F)o2)cc1`, the growth was -18.5% (active).

For the compound `COc1cc(/C=C/c2ccccc2)cc(OC)c1`, the growth was 96.2% (inactive).

On to `COc1cccc(/C=C/C(=O)c2cc3c(N)c(C(=O)Nc4ccccc4)sc3nc2C)c1`, for which the growth was 16.9% (inactive).

Regarding `COc1ccc(-c2cnnn2-c2nonc2-n2cccc2)cc1`, the growth is -37.9% (active).

`CC(=O)[C@H]1CC[C@H]2[C@@H]3C[C@H](C)C4=CC(=O)CC[C@]4(C)[C@H]3C(=O)C[C@]12C`: the growth was 79.7% (inactive).

Regarding `OCC(O)c1nc2ccc3[nH]ncc3c2c2c1CCCC2` (stereo not given), the growth is -16.9% (active).

With `Cc1[nH]c(=O)[nH]c(=O)c1Br`, the growth was 129% (inactive).

As to `CC(=O)Nc1ncc(S(=O)(=O)c2ccc([N+](=O)[O-])cc2)s1`, the growth is 113% (inactive).

These data come from PubChem BioAssay (NCI).
